# Measured values: PubChem BioAssay (NCI)
# About 79,000 compounds went through this panel and 15% of them were active in at least one assay; those are over-represented in the sample as a whole. Unmarked numbers belong to inactive results. Active and inactive are the calls of the source. No stated cut-off is given here; in the data, active means growth inhibition above about 70%; inactive means the rest.
# Assay: NCI Yeast Anticancer Drug Screen. Data for the rad52 strain (AID 147);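 further: 0% = growth of vehicle-treated control cultures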
# Conditions: S. cerevisiae rad52 mutant growth inhibition, hits give high values
# Description: Growth inhibition of yeast strains with defined genetic alterations is measured as a screen for potential anti-cancer activity. Selected strains with alterations in DNA damage repair or cell cycle control were exposed to compounds and growth inhibition was measured relative to vehicle treated controls. The strain used in this assay is rad52
Structure (SMILES),growth inhibition (at 1.2 µM),growth inhibition (at 3.7 µM),growth inhibition (at 11.0 µM),growth inhibition (at 33.0 µM),growth inhibition (at 100.0 µM)
CN(C)CCNCCCNc1c2ccccc2nc2cccc([N+](=O)[O-])c12,23%,46%,80% (active),89% (active),94% (active)
CCOc1ccc2nc3ccccc3c(N)c2c1,13%,22%,60%,91% (active),97% (active)
O=S(=O)(c1ccccc1)N1CN2CN(C1)CN(S(=O)(=O)c1ccccc1)C2,-10%,-2%,-15%,-8%,-5%
O=[N+]([O-])c1ccc(C(c2c[nH]c3ccccc23)c2c[nH]c3ccccc23)cc1,82% (active),97% (active),95% (active),90% (active),82% (active)
O=S(=O)(NNc1ccccc1)c1ccccc1,-1%,4%,15%,62%,97% (active)
Cc1cccc2c1C1c3c(C)cccc3C(CC(=O)O)CC1CC2 (stereo not given),13%,92% (active),97% (active),95% (active),88% (active)
CC(=O)CC(c1ccccc1)c1c(O)c2ccccc2oc1=O (stereo not given),5%,-1%,-4%,16%,75% (active)
O=C1Nc2ccc(Br)cc2C1=Nc1cccnc1,-23%,-36%,-40%,-32%,-40%
